Experimental data taken from the supplement of paper PMC11417369.
Over roughly 25,000 sequences, “ln(normalized median fluorescence intensity)” has its median near 9.7; the highest 2% begin near 11. The full list was thinned out, with the highest values kept by preference.

system: PfAP2-HC AP2 domain (GST-tagged); assay: gcPBM binding intensity (ln(normalized median fluorescence intensity)); higher = stronger DNA binding
How it was run: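 Binding intensity values are the highest Masliner-normalised natural-log median intensity among replicate spots of either probe orientation. The binding step lasted 1 h in 1× PBS with 1% milk, 0.2 mg/ml BSA, 0.5% salmon testes DNA and 0.03% Triton X-100, using GST-tagged P. falciparum DNA-binding domains expressed in E. coli on an Agilent 4 × 180k array of primer-extended double-stranded 36-bp intergenic genomic probes plus negative controls. Alexa488 anti-GST antibody and a 488 nm scan detected bound protein.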

In order of rising “gcPBM binding intensity (ln)” value:
1. TATTTATAAAAAAATACATGCATTTTTTTTTTTTTT [TGCATGCA_site65]  9.36
2. TTTTTTTTTTTTGTAGTGCAAATTAAAAATATATGT  9.39
3. GTTATATAAAAATATTGTACATTCTATATAAAGTCA [XGTACX_site4418]  9.47
4. TGTTTTTAAAAAAAAAAAAAATCACACCGGCAGGTA [CACACA_negctrl_site1437]  9.49
5. AAGATAACAAGTAATCAATCTAATTATTAATTATAT [CACACA_negctrl_site1713]  9.52
6. CTTTGTGTTAAAAGTAGTACACCAAAAATATGACTT [XGTACX_site622]  9.55
7. TTATATATATATGTATGTACTTATAACTTTTATTAG [XGTACX_site3190]  9.6
8. CAATTTTACTCATAAACACACATATAGATGTTATTA [CACACA_site7474]  9.6
9. TAAGAAAAATATATATGTACACATATATATATATAT [XGTACX_site8542]  9.61
10. AAATAATATATTCCTTGTACTTATTTCAATGAATTC [XGTACX_site7719]  9.64
11. ACATAGATCATAGGTTGTACGAAGGTATCCTTTATT [XGTACX_site694]  9.65
12. TATTCTAATATATGCATACACACAAATGTGAATATA [CACACA_site2143]  9.66
13. TTTATTAGTAATTATACACACATATAAAATGAATAA [CACACA_site6754]  9.67
14. AAAACAAATTAAAATCGTACAATTATAATGTTAATG [XGTACX_site180]  9.7
15. AGATAGCTATTAAAAAGTACAAAAAAATATATATAT [XGTACX_site6289]  9.71
16. ATACATTTTTGTAAAAGTACATATACATGCCCCCTT [XGTACX_site1367]  9.72
17. GATATGGAATATATGTGTACATATATATATATTATA [XGTACX_site1724]  9.77
18. TTCTATATATAATATTGTACTTAATTATTTTATTTT [XGTACX_site2701]  9.83
19. ATATTATACATTTATACACACATAAAAAGACAAAAA [CACACA_site3565]  9.92
20. ATATTACACATATATGCACACATTGTAGTTATTTAT [CACACA_site8843]  9.99
21. TTTTATCATATTTATTGTACACATAATATACATATC [XGTACX_site1145]  9.99
22. TAATATATAACGTGCACACACACATTTACGTATGAA [CACACA_site1832]  10
23. ATATATAACGTGCACACACACATTTACGTATGAATA [CACACA_site6948]  10
24. ATAATAAGGTTAAGCACACATATTACATATATAACT [CACACA_site3356]  10
25. AACGAACACTATTACACACATACATACATATGTATG [CACACA_site1859]  10.1
26. GATATGTACTAATACACACACATATATATATATATA [CACACA_site1022]  10.2
27. AAGGAAAAACCATTCGCACACACACCGAATATATAA [CACACA_site8403]  10.2
28. TGGCAAAATAGGCACACACACATATACATATATATT [CACACA_site1059]  10.3
29. CATACATACAGACACACACACATATAAATACATACA [CACACA_site6533]  10.3
30. AAAAAAAAAAGACACACACACATATTTATTTATATA [CACACA_site6484]  10.4
31. AAAAAAAAAAAACACACACACACATTCAATATAAAA [CACACA_site40]  10.4
32. TGGAAAAATAGGCACACACACATATATACATATATA [CACACA_site1297]  10.5
33. AATGGAAAAATAGGCACACACACATATATACATATA [CACACA_site1298]  10.6
34. TATACAGACAGACACACACACATATATAAATATGTA [CACACA_site6912]  10.6
35. AATGGCAAAATAGGCACACACACATATACAGATATA [CACACA_site4726]  10.6
36. ATATAGATCAGACACACACACATGTTTTAAAACTAT [CACACA_site6186]  10.9
37. AATGGCAAAATAGGCACACACACATATACATATATA [CACACA_site1058]  10.9
38. CAAATACATGGACACACACACATATACAGATATATA [CACACA_site5854]  10.9
39. ATATATAACGGGCACACACACATTTACGTATGAATA [CACACA_site1833]  11.1
40. TTATATATAGATCACACACACACACCGGTTTTAAAA [CACACA_site4220]  11.2
41. TTAAAAAAAAGACACACACACATACACATATTTATA [CACACA_site7535]  11.2
42. AATGGAAAAATAGGCACACACACATAAATACAGATA [CACACA_site4844]  11.2
43. GGAATAACCAGACACACACACACATATAAATATGTA [CACACA_site7632]  11.2
44. AATACATACAGACACACACACACATATAAATAAATA [CACACA_site7642]  11.6
